From PubChem BioAssay (NCI)
The panel holds about 83,000 compounds, 20% with a hit somewhere; the sample as a whole holds those more often.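 The test compound was applied at a single concentration to cells in 96-well plates for 48 hours, and percent growth was recorded.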 Values without a mark were called inactive. Active and inactive are the calls of the source.

System: SW-620 colon
Assay: NCI-60 one-dose screen, 48 h (100 = growth as untreated, 0 = no growth, -100 = all killed)
Conditions: 10 µM unless noted
Protocol: Growth inhibition of the SW-620 human tumor cell line is measured as a screen for anti-cancer activity. Cells are grown in 96 well plates and exposed to the test compound for 48 hours. Compounds are tested at a single concentration, which is 10^-5 M for most compounds. The reported endpoint is percent growth (GI% or GIPRCNT), where numbers from 0 - 100% represent growth inhibition, and numbers from -100% - 0 represent cell death. For example, a value of 40 represents 60% growth inhibition. A value of 0 means no net growth occurred over the course of the experiment. A value of -40 indicates 40% of cells at the beginning of the experiment died by the end of the experiment. A value of -100 means all cells are dead at the end of the experiment.
NCI-60 Human Tumor Cell Lines Screen was performed using the standard one-dose NCI protocol, which is described in more detail at https://dtp.cancer.gov/discovery_development/nci-60/default.htm.
Compounds with GIPRCNT values below 10 were considered active. Activity score was based on GIPRCNT using the following formula: […]
Score is 0 for GIPRCNT values of 100 or above, 50 for GIPRCNT values of 0, and 100 for GIPRCNT values of -100.

Row | Structure (SMILES) | growth
1 | CC1(C)CC[C@]2(C(=O)O)CC[C@]3(C)C(=CCC4[C@@]5(C)C[C@@H](O)[C@@H]6OC(c7ccccc7O)OC[C@@]6(C)C5CC[C@]43C)C2C1 (stereo not given in full) | 37.8%
2 | Cn1ccnc1C(=O)/C=C/c1ccc(C(=O)Nc2ccc(NC(=O)CCNC(=O)c3csc(Br)n3)cc2)cc1 | 14.1%
3 | Cc1ccccc1/C=C/c1nn2c(-c3ccoc3C)nnc2s1 | 104%
4 | O=C(/C=C1\C=CN(CCCCO)c2ccccc21)n1ccc2ccccc21 | 104%
5 | O=C(NNc1nc2cc(F)c(F)cc2n2cccc12)c1ncccn1 | 26.4%
6 | COc1cccc(/C=C/C(=O)c2ccc(NC(=O)COc3cccc4cccnc34)cc2)c1 | 94.3%
7 | CN1CCN(c2ccc3c(c2)nc(NNC(=O)c2ccncn2)c2cccn23)CC1 | 22.8%
8 | O=C(Nc1ccc(-c2nc(-c3cccc(O)c3)c(-c3ccnc(Br)c3)[nH]2)cc1)c1ccccc1 | 10.5%
9 | Nc1nc(N)c2c(n1)NC(c1ccc(Cl)cc1)CC(c1ccc(Nc3nc(NCCO)nc(Nc4ccc(Cl)cc4)n3)cc1)=N2 (stereo not given) | -36.2% (active)
10 | CCC(=O)Nc1cc(Nc2cc(NC3CC3)n3ncc(C#N)c3n2)ccc1C | 17.4%
11 | C=CCn1c(SCC(=O)Nc2cccc(C(=O)/C=C/c3ccc(Cl)cc3)c2)nc2ccccc2c1=O | 77.4%
12 | N#C/C(=C\c1ccc(Cl)cc1Cl)C(N)=O | 88.3%
13 | Cc1ccc(-c2cc(-c3ccc(N(C)C)cc3)n3c(n2)nc2ccccc23)cc1 | 80.1%
14 | CN1CCN(Cc2ccc(NC(=O)c3cncc(C#Cc4cnc5ccc(NC6CCOCC6)nn45)c3)cc2C(F)(F)F)CC1 | -42.1% (active)
15 | Oc1ccc(CSc2nnc(-c3ccncc3)n2-c2ccccc2)c2cccnc12 | 16.5%
16 | CN(C)c1ccc(/C=N/Nc2nc(N/N=C/c3ccc(N(C)C)cc3)nc(N3CCOCC3)n2)cc1 | 83.8%
17 | CCC(C)[C@H]1OC(=O)[C@H](C(C)C)N(C)C(=O)[C@@H](C(C)C)OC(=O)[C@H](C(C)C)N(C)C(=O)[C@@H](C(C)CC)OC(=O)[C@H](C(C)C)N(C)C1=O (stereo not given in full) | 17.3%
18 | COc1ccc(-c2nc3cc(Cl)c(Cl)cc3n2CC(=O)N=Nc2c(O)[nH]c3ccc(Cl)cc23)cc1 | 32.1%
19 | C=CCn1c(SCC(=O)Nc2cccc(C(=O)/C=C/c3cccc([N+](=O)[O-])c3)c2)nc2ccccc2c1=O | 62%
20 | Cc1cc(=O)n2nc(-c3cn(C)c4ccc(Cl)cc34)sc2n1 | 97.6%

Row | Structure (SMILES) | growth
21 | C/C(=C(/c1ccc(O)cc1)c1ccc(OCCN2CCCC2)cc1)c1ccc(Cl)cc1 | -57.1% (active)
22 | Cc1cc(=O)n2nc(-c3c[nH]c4ccccc34)sc2n1 | 94.4%
23 | N#Cc1c(-c2ccccc2)cc(-c2c[nH]c3ccccc23)nc1-c1c[nH]c2ccccc12 | 102%
24 | C/C(=N\NC(=S)Nc1ccc(Br)cc1)c1cc2ccccc2oc1=O | 27.7%
25 | Cn1cc(-c2nn3cc(-c4ccncc4)nc3s2)c2cc(Cl)ccc21 | 18.8%
26 | C=C(C)[C@@H]1CC[C@]2(C(=O)NCCCN(CCC#N)CCC#N)CC[C@]3(C)[C@H](CC[C@@H]4[C@@]5(C)CCC(=O)C(C)(C)[C@@H]5CC[C@]43C)[C@@H]12 | 100%
27 | Oc1ccc(CSc2nnc(-c3ccc(Oc4ccccc4)cc3)n2-c2ccccc2)c2cccnc12 | 12.8%
28 | C#Cc1ccc(NC(=O)c2ccc(/C=C/C(=O)c3nccn3C)cc2)c(F)c1 | 18.9%
29 | Oc1ccc(CSc2nnc(-c3ccc(Br)cc3)o2)c2cccnc12 | 17.7%
30 | COc1ccc([C@@H]2[C@@H](O)C(=O)N2c2cc(OC)c(OC)c(OC)c2)cc1 | 19.4%
31 | O=C(CSc1nnc(-c2cccs2)n1-c1ccccc1)Nc1ccc(F)cc1 | 97.2%
32 | CS(=O)(=O)c1ccc2c(c1)c1c(n2Cc2ccc(Cl)cc2)CCCC1 | 74.1%
33 | CC(=O)c1ccc(NC(=O)COc2ccc(C3SCC(=O)N3c3ccc(Br)cc3)cc2)cc1 (stereo not given) | 110%
34 | C=CCn1c(SCC(=O)Nc2ccc(OC)cc2)nnc1-c1ccc(Cl)cc1 | 99.1%
35 | O=S(=O)(Nc1ccc(C2CC2)cc1)c1ccc(-c2cnc(C3CC3)o2)cc1 | 33.8%
36 | CC(=O)NC(C)(C)C(=O)N1CCC[C@H]1C(=O)NC(C)(C)C(=O)N[C@@H](C)C(=O)NC(C)(C)C(=O)NC(C)(C)C(=O)N[C@@H](CCC(N)=O)C(=O)NC(C)(C)C(=O)N[C@H](C(=O)NC(C)(C)C(=O)NCC(=O)N[C@@H](CC(C)C)C(=O)NC(C)(C)C(=O)N1CCC[C@H]1C(=O)N[C@H](C(=O)NC(C)(C)C(=O)NC(C)(C)C(=O)N[C@@H](CCC(N)=O)C(=O)N[C@@H](CCC(N)=O)C(=O)N[C@H](CO)Cc1ccccc1)C(C)C)C(C)C | 45.5% [4.25 µM]
37 | Cc1nn(-c2ccccc2)c2nc(CCl)[nH]c(=O)c12 | 85.1%
38 | Cn1cc(-c2nn3cc(-c4cccnc4)nc3s2)c2ccccc21 | 17.1%
39 | O=C1NC(=O)/C(=C/c2ccc(OCc3cc4ccccc4nc3Cl)cc2)S1 | 104%
40 | C/C(=C(/c1ccc(O)cc1)c1ccc(OCCN2CCCCCC2)cc1)c1ccccc1 | -52.6% (active)
